Assay [1] is described as follows: NCI Yeast Anticancer Drug Screen. Data for the rad50 strain (AID 155).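 Note: 0% = growth of vehicle-only cultures of the same strain.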 Conditions: S. cerevisiae rad50 strain growth inhibition, active compounds read high. The method, boiled down: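 A DNA repair-deficient yeast mutant serves as the test organism; compound-induced growth inhibition is calculated against vehicle-treated cells.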
Assay [2] in a line: NCI Yeast Anticancer Drug Screen. Data for the mec2-1 strain (AID 157). Conditions: S. cerevisiae mec2-1 strain, active compounds read high. The method, boiled down:
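Yeast mec2-1 mutant treated with compound. Readout: growth inhibition vs vehicle controls.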

Assay [3] in a line: NCI Yeast Anticancer Drug Screen. Data for the sgs1 mgt1 strain (AID 161).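 Note: 0% = growth of cultures given vehicle only.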 As to conditions: S. cerevisiae sgs1 mgt1 strain, active compounds read high. The method, boiled down: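 Read-out: growth inhibition vs vehicle controls. Cells: mutant yeast strain deficient in DNA damage repair.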
Assay [4] in a line: NCI Yeast Anticancer Drug Screen. Data for the cln2 rad14 strain (AID 165).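 Note: 0% = growth equal to vehicle treated cultures.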 Conditions: S. cerevisiae cln2 rad14 strain, active compounds read high. The method in brief:
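cln2 rad14 yeast strain; compound exposure; growth inhibition read vs vehicle controls.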

The nature of assay [5]: NCI Yeast Anticancer Drug Screen. Data for the bub3 strain (AID 167). Conditions: S. cerevisiae bub3 mutant strain, active compounds read high. The method, boiled down: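 Inhibition values come from growth of compound-treated mutant yeast normalised to vehicle-treated controls.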
Assay [6] can be described thus: NCI Yeast Anticancer Drug Screen. Data for the mlh1 rad18 strain (AID 175). As to conditions: S. cerevisiae mlh1 rad18 strain growth inhibition, active compounds read high. The method in brief: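 Yeast w/ defined DNA-repair lesions; compound exposure; growth vs vehicle controls → % inhibition.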
[7] abbreviates: at 5.0 µM (retest, dose inferred, filed as 0.5).
[8] abbreviates: at 50.0 µM (retest, dose inferred, filed as 5.0).

About 79,000 compounds went through this panel and 15% of them were active in at least one assay; those are over-represented in the sample as a whole. A number with no mark means an inactive call. Calls of active or inactive are those of the source. Cut-off read from the data, not from the text of the source: active = growth inhibition above about 70%; inactive = the rest.

Regarding `CC12CC[C@@H](C(C)(C)O)C1[C@@H](O)CC1(C)C2CCC2[C@@]3(C)CC[C@H](O)C(C)(C)C3C(O)C[C@]21C` (some centres not stated), the growth inhibition in assay [1] (setting [7]) is 17%; in assay [1] (setting [8]), 98% (active); in assay [1] (at 50.0 µM) it was 90% (active); in assay [2] (setting [7]) it was 19%; in assay [2] (setting [8]) it was 99% (active); in assay [2] (at 50.0 µM), 92.5% (active). Besides, the growth inhibition in assay [3] (setting [7]) is 9%; in assay [3] (setting [8]), 98% (active); in assay [3] (at 50.0 µM), 92.3% (active); in assay [4] (setting [7]), 17%; in assay [4] (setting [8]), 98% (active); in assay [4] (at 50.0 µM), 91.4% (active). For the same compound, the growth inhibition in assay [5] (setting [7]) was 15%; in assay [5] (setting [8]), 98% (active); in assay [5] (at 50.0 µM), 91.8% (active); in assay [6] (setting [7]), 41%; in assay [6] (setting [8]), 98% (active); in assay [6] (at 50.0 µM) it was 91.8% (active).
For the compound `O=[N+]([O-])c1cc(Cl)ccc1S(=O)(=O)c1ccccc1`, the growth inhibition is -19% in assay [1] (setting [7]); 75% (active) in assay [1] (setting [8]); 77.2% (active) in assay [1] (at 50.0 µM); -31% in assay [2] (setting [7]); 30% in assay [2] (setting [8]); 62.1% in assay [2] (at 50.0 µM). For the same compound, the growth inhibition in assay [3] (setting [7]) was -7%; in assay [3] (setting [8]), 57%; in assay [3] (at 50.0 µM) it was 78.8% (active); in assay [4] (setting [7]), 22%; in assay [4] (setting [8]) it was 40%; in assay [4] (at 50.0 µM) it was 47.5%. For the same compound, the growth inhibition was -13% in assay [5] (setting [7]); 79% (active) in assay [5] (setting [8]); 76.6% (active) in assay [5] (at 50.0 µM); -25% in assay [6] (setting [7]); 75% (active) in assay [6] (setting [8]); 79.7% (active) in assay [6] (at 50.0 µM).
Turning to `Clc1ccc(N2CCN(CCCN3CCN(c4ccc(Cl)cc4)CC3)CC2)cc1`, the growth inhibition in assay [1] (setting [7]) was -2%; in assay [1] (setting [8]), 29%; in assay [1] (at 50.0 µM) it was 67.9%; in assay [2] (setting [7]), -6%; in assay [2] (setting [8]), 35%; in assay [2] (at 50.0 µM) it was 18.5%. Besides, the growth inhibition in assay [3] (setting [7]) is -14%; in assay [3] (setting [8]) it was 74% (active); in assay [3] (at 50.0 µM), 81.2% (active); in assay [4] (setting [7]) it was -3%; in assay [4] (setting [8]) it was 30%; in assay [4] (at 50.0 µM), 6.25%. Besides, the growth inhibition was -3% in assay [5] (setting [7]); 24% in assay [5] (setting [8]); 24.9% in assay [5] (at 50.0 µM); 4% in assay [6] (setting [7]); 42% in assay [6] (setting [8]); 31.8% in assay [6] (at 50.0 µM).
On to `COc1ccc(C=Nc2ccccc2O)cc1`, for which the growth inhibition in assay [1] (setting [7]) was 26%; in assay [1] (setting [8]), 44%; in assay [1] (at 50.0 µM), 59.1%; in assay [2] (setting [7]), 15%; in assay [2] (setting [8]), 22%; in assay [2] (at 50.0 µM), 32.2%. Moreover, the growth inhibition in assay [3] (setting [7]) was 11%; in assay [3] (setting [8]) it was 15%; in assay [3] (at 50.0 µM) it was 39.5%; in assay [4] (setting [7]), -2%; in assay [4] (setting [8]), 13%; in assay [4] (at 50.0 µM), -15.9%. For the same compound, the growth inhibition is 81% (active) in assay [5] (setting [7]); 74% (active) in assay [5] (setting [8]); 76.6% (active) in assay [5] (at 50.0 µM); 38% in assay [6] (setting [7]); 54% in assay [6] (setting [8]); 67.4% in assay [6] (at 50.0 µM).
As for `O=C1OC(=O)c2cccc3cccc1c23`, the growth inhibition was 51% in assay [1] (setting [7]); 99% (active) in assay [1] (setting [8]); 98.8% (active) in assay [1] (at 50.0 µM); 35% in assay [2] (setting [7]); 99% (active) in assay [2] (setting [8]); 99.1% (active) in assay [2] (at 50.0 µM). The growth inhibition in assay [3] (setting [7]) is 19%; in assay [3] (setting [8]) it was 99% (active); in assay [3] (at 50.0 µM) it was 98.5% (active); in assay [4] (setting [7]), 23%; in assay [4] (setting [8]) it was 99% (active); in assay [4] (at 50.0 µM), 98.5% (active). Also, the growth inhibition is 58% in assay [5] (setting [7]); 99% (active) in assay [5] (setting [8]); 99.5% (active) in assay [5] (at 50.0 µM); 57% in assay [6] (setting [7]); 99% (active) in assay [6] (setting [8]); 98.4% (active) in assay [6] (at 50.0 µM).
On to `COc1ccc(/C=C2/C(=O)NC3SC=C(c4cccc([N+](=O)[O-])c4)N23)cc1` (configuration not stated), for which the growth inhibition in assay [1] (setting [7]) is 8%; in assay [1] (setting [8]) it was 6%; in assay [1] (at 50.0 µM), 33%; in assay [2] (setting [7]), 0%; in assay [2] (setting [8]) it was 2%; in assay [2] (at 50.0 µM), 10.9%. The growth inhibition was -4% in assay [3] (setting [7]); -1% in assay [3] (setting [8]); 32.6% in assay [3] (at 50.0 µM); 34% in assay [4] (setting [7]); -23% in assay [4] (setting [8]); 11.4% in assay [4] (at 50.0 µM). Further, the growth inhibition in assay [5] (setting [7]) was 21%; in assay [5] (setting [8]), 13%; in assay [5] (at 50.0 µM), 62.9%; in assay [6] (setting [7]), 5%; in assay [6] (setting [8]), 23%; in assay [6] (at 50.0 µM), 29.7%.
Consider `CCCCCN(CCCCC)C(=O)CCl`, for which the growth inhibition in assay [1] (setting [7]) was -2%; in assay [1] (setting [8]), 30%; in assay [1] (at 50.0 µM), 68.6%; in assay [2] (setting [7]), -3%; in assay [2] (setting [8]), 15%; in assay [2] (at 50.0 µM) it was 53.5%. Besides, the growth inhibition is -3% in assay [3] (setting [7]); 10% in assay [3] (setting [8]); 69.2% in assay [3] (at 50.0 µM); 8% in assay [4] (setting [7]); 7% in assay [4] (setting [8]); -6.75% in assay [4] (at 50.0 µM). The growth inhibition in assay [5] (setting [7]) was 12%; in assay [5] (setting [8]), 58%; in assay [5] (at 50.0 µM) it was 82.5% (active); in assay [6] (setting [7]), -1%; in assay [6] (setting [8]), 23%; in assay [6] (at 50.0 µM), 85.3% (active).
Regarding `COC(=O)c1ccc(-c2ccccc2)cc1`, the growth inhibition in assay [1] (setting [7]) is -1%; in assay [1] (setting [8]), 83% (active); in assay [1] (at 50.0 µM) it was 82.3% (active); in assay [2] (setting [7]) it was 1%; in assay [2] (setting [8]) it was 94% (active); in assay [2] (at 50.0 µM) it was 99.2% (active). For the same compound, the growth inhibition in assay [3] (setting [7]) is 3%; in assay [3] (setting [8]), 82% (active); in assay [3] (at 50.0 µM) it was 98% (active); in assay [4] (setting [7]), -2%; in assay [4] (setting [8]) it was 55%; in assay [4] (at 50.0 µM), 44.2%. For the same compound, the growth inhibition was 10% in assay [5] (setting [7]); 92% (active) in assay [5] (setting [8]); 96% (active) in assay [5] (at 50.0 µM); 2% in assay [6] (setting [7]); 86% (active) in assay [6] (setting [8]); 96.8% (active) in assay [6] (at 50.0 µM).
As to `O=C1/C(=C\c2ccccc2)CN(C(=O)CCN2CCCCC2)C/C1=C/c1ccccc1`, the growth inhibition in assay [1] (setting [7]) was 16%; in assay [1] (setting [8]), 71% (active); in assay [1] (at 50.0 µM), 89.8% (active); in assay [2] (setting [7]), 22%; in assay [2] (setting [8]) it was 57%; in assay [2] (at 50.0 µM) it was 92.8% (active). Moreover, the growth inhibition in assay [3] (setting [7]) was 98% (active); in assay [3] (setting [8]), 99% (active); in assay [3] (at 50.0 µM) it was 90.3% (active); in assay [4] (setting [7]), 83% (active); in assay [4] (setting [8]), 99% (active); in assay [4] (at 50.0 µM) it was 90.3% (active). Further, the growth inhibition is 99% (active) in assay [5] (setting [7]); 99% (active) in assay [5] (setting [8]); 90.8% (active) in assay [5] (at 50.0 µM); 28% in assay [6] (setting [7]); 74% (active) in assay [6] (setting [8]); 88.8% (active) in assay [6] (at 50.0 µM).

Source of the values: PubChem BioAssay (NCI).
